# Source: article PMC12820563, “FoxP3 forms a head-to-head dimer in vivo and stabilizes its multimerization on adjacent microsatellites”
# In all, about 16,000 sequences were measured (“rpm ratio (pull-down/input)”: median about 0.5, highest 2% from about 5.5 on). This is one part of a sample in which the highest values are shown more often than they occur.
# Target: T1, MBP-FoxP3dN (Mus musculus, UniProt Q99JB6 188-423)
# T1 sequence: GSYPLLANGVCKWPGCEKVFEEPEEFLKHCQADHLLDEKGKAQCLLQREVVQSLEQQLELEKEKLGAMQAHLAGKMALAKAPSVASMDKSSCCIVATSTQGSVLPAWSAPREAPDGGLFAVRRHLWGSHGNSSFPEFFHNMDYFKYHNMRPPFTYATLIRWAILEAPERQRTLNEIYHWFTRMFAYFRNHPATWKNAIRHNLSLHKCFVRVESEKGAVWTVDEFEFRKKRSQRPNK
# Test: PD-seq (MBP pull-down with sequencing); 20 mM Tris-HCl pH 7.5, 100 mM NaCl, 1.5 mM MgCl2, 0.4 uM protein, 0.1 uM dsDNA library, 30 min, room temperature, amylose pull-down; high values mean tight binding
# Details: protein: recombinant; tags: His6-MBP; chain copies: 2; dsDNA, one strand shown
# How it was run: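 A degenerate double-stranded DNA library, filled in with Klenow, was added at 0.1 µM to 0.4 µM His6-MBP-tagged mouse FoxP3 or FoxP1 fragment lacking the N-terminus, expressed in E. coli. Incubation lasted 30 min at room temperature in Tris pH 7.5 buffer with NaCl and MgCl2, after which complexes were collected on amylose resin, washed three times, digested with proteinase K to free the DNA, barcoded by PCR and sequenced by Illumina. Binding is the pooled-replicate reads-per-million enrichment of pull-down over input.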
row,Sequence,binding signal
1,GATGATTGTTCTCCCAGCTGATGAATTCTTGACTTCGAGTAAACAAATTTTCCTAATCTTTCTGTTCAAGCGCCATCTAC,0.38 RPM ratio (pull-down/input)
2,GATGATTGTTCTCCCAGCTGATGAATTGCATGATTCGAGTAAACAAATTTTCCTAATCTTTCTGTTCAAGCGCCATCTAC,1.35 RPM ratio (pull-down/input)
3,GATGATTGTTCTCCCAGCTGATGAATTTTCCTTCTCGAGTAAACAAATTTTCCTAATCTTTCTGTTCAAGCGCCATCTAC,0.258 RPM ratio (pull-down/input)
4,GATGATTGTTCTCCCAGCTGATGAATTTCCTGTGTCGAGTAAACAAATTTTCCTAATCTTTCTGTTCAAGCGCCATCTAC,0.352 RPM ratio (pull-down/input)
5,GATGATTGTTCTCCCAGCTGATGAATTGTTTGTTTCGAGTAAACAAATTTTCCTAATCTTTCTGTTCAAGCGCCATCTAC,7.87 RPM ratio (pull-down/input)
6,GATGATTGTTCTCCCAGCTGATGAATTCTTTTACTCGAGTAAACAAATTTTCCTAATCTTTCTGTTCAAGCGCCATCTAC,0.312 RPM ratio (pull-down/input)
7,GATGATTGTTCTCCCAGCTGATGAATTCGTTAGTTCGAGTAAACAAATTTTCCTAATCTTTCTGTTCAAGCGCCATCTAC,2.91 RPM ratio (pull-down/input)
8,GATGATTGTTCTCCCAGCTGATGAATTGTTTATCTCGAGTAAACAAATTTTCCTAATCTTTCTGTTCAAGCGCCATCTAC,6.57 RPM ratio (pull-down/input)
9,GATGATTGTTCTCCCAGCTGATGAATTTGCTTATTCGAGTAAACAAATTTTCCTAATCTTTCTGTTCAAGCGCCATCTAC,6.84 RPM ratio (pull-down/input)
10,GATGATTGTTCTCCCAGCTGATGAATTCCTATTGTCGAGTAAACAAATTTTCCTAATCTTTCTGTTCAAGCGCCATCTAC,0.764 RPM ratio (pull-down/input)
11,GATGATTGTTCTCCCAGCTGATGAATTGTAATGCTCGAGTAAACAAATTTTCCTAATCTTTCTGTTCAAGCGCCATCTAC,1.07 RPM ratio (pull-down/input)
12,GATGATTGTTCTCCCAGCTGATGAATTGTAGCCATCGAGTAAACAAATTTTCCTAATCTTTCTGTTCAAGCGCCATCTAC,1.99 RPM ratio (pull-down/input)
13,GATGATTGTTCTCCCAGCTGATGAATTTCCACGTTCGAGTAAACAAATTTTCCTAATCTTTCTGTTCAAGCGCCATCTAC,0.311 RPM ratio (pull-down/input)
14,GATGATTGTTCTCCCAGCTGATGAATTGGTTTCCTCGAGTAAACAAATTTTCCTAATCTTTCTGTTCAAGCGCCATCTAC,1.54 RPM ratio (pull-down/input)
15,GATGATTGTTCTCCCAGCTGATGAATTGTTTGCTTCGAGTAAACAAATTTTCCTAATCTTTCTGTTCAAGCGCCATCTAC,6.19 RPM ratio (pull-down/input)
16,GATGATTGTTCTCCCAGCTGATGAATTGTATTCCTCGAGTAAACAAATTTTCCTAATCTTTCTGTTCAAGCGCCATCTAC,1.97 RPM ratio (pull-down/input)
17,GATGATTGTTCTCCCAGCTGATGAATTATGTTAGTCGAGTAAACAAATTTTCCTAATCTTTCTGTTCAAGCGCCATCTAC,5.81 RPM ratio (pull-down/input)

row,Sequence,binding signal
1,GATGATTGTTCTCCCAGCTGATGAATTTCCCGTGTCGAGTAAACAAATTTTCCTAATCTTTCTGTTCAAGCGCCATCTAC,0.287 RPM ratio (pull-down/input)
2,GATGATTGTTCTCCCAGCTGATGAATTTGTGATGTCGAGTAAACAAATTTTCCTAATCTTTCTGTTCAAGCGCCATCTAC,5.62 RPM ratio (pull-down/input)
3,GATGATTGTTCTCCCAGCTGATGAATTAGTGAATTCGAGTAAACAAATTTTCCTAATCTTTCTGTTCAAGCGCCATCTAC,0.976 RPM ratio (pull-down/input)
4,GATGATTGTTCTCCCAGCTGATGAATTTTGATATTCGAGTAAACAAATTTTCCTAATCTTTCTGTTCAAGCGCCATCTAC,3.34 RPM ratio (pull-down/input)
5,GATGATTGTTCTCCCAGCTGATGAATTATTTCTGTCGAGTAAACAAATTTTCCTAATCTTTCTGTTCAAGCGCCATCTAC,0.335 RPM ratio (pull-down/input)
6,GATGATTGTTCTCCCAGCTGATGAATTGGTTATTTCGAGTAAACAAATTTTCCTAATCTTTCTGTTCAAGCGCCATCTAC,3.1 RPM ratio (pull-down/input)
7,GATGATTGTTCTCCCAGCTGATGAATTATGCAAATCGAGTAAACAAATTTTCCTAATCTTTCTGTTCAAGCGCCATCTAC,1.16 RPM ratio (pull-down/input)
8,GATGATTGTTCTCCCAGCTGATGAATTTGATTACTCGAGTAAACAAATTTTCCTAATCTTTCTGTTCAAGCGCCATCTAC,6.08 RPM ratio (pull-down/input)
9,GATGATTGTTCTCCCAGCTGATGAATTAATGAATTCGAGTAAACAAATTTTCCTAATCTTTCTGTTCAAGCGCCATCTAC,0.682 RPM ratio (pull-down/input)
10,GATGATTGTTCTCCCAGCTGATGAATTGCGCCACTCGAGTAAACAAATTTTCCTAATCTTTCTGTTCAAGCGCCATCTAC,7.19 RPM ratio (pull-down/input)
11,GATGATTGTTCTCCCAGCTGATGAATTTCTGTAGTCGAGTAAACAAATTTTCCTAATCTTTCTGTTCAAGCGCCATCTAC,0.385 RPM ratio (pull-down/input)
12,GATGATTGTTCTCCCAGCTGATGAATTCGCAATTTCGAGTAAACAAATTTTCCTAATCTTTCTGTTCAAGCGCCATCTAC,1.92 RPM ratio (pull-down/input)
13,GATGATTGTTCTCCCAGCTGATGAATTTATTTTGTCGAGTAAACAAATTTTCCTAATCTTTCTGTTCAAGCGCCATCTAC,5.94 RPM ratio (pull-down/input)
14,GATGATTGTTCTCCCAGCTGATGAATTTGTCGGTTCGAGTAAACAAATTTTCCTAATCTTTCTGTTCAAGCGCCATCTAC,3.1 RPM ratio (pull-down/input)
15,GATGATTGTTCTCCCAGCTGATGAATTGACCGAATCGAGTAAACAAATTTTCCTAATCTTTCTGTTCAAGCGCCATCTAC,0.227 RPM ratio (pull-down/input)
16,GATGATTGTTCTCCCAGCTGATGAATTGAGCACGTCGAGTAAACAAATTTTCCTAATCTTTCTGTTCAAGCGCCATCTAC,0.919 RPM ratio (pull-down/input)
17,GATGATTGTTCTCCCAGCTGATGAATTTTGCTGTTCGAGTAAACAAATTTTCCTAATCTTTCTGTTCAAGCGCCATCTAC,5.2 RPM ratio (pull-down/input)
